From PubChem
HepG2 viability: qHTS for Inhibitors of TGF-b: Cytotox Counterscreen | HepG2 CAGA-GFP viability, ATP luminescence, 18 h | 410,000 compounds, 0.76% hits | Potency, µM (titrated, usually from 46.1 µM), without a hit: top-dose activity change, negative = cytotoxicity, most hits filed as cytotoxic
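HepG2 CAGA-GFP cells (1000/well, DMEM with 1% FBS) received compound, then TGF-beta at 500 pg/mL final, and were incubated 18 hours at 37 degrees C. Viability was read by CellTiter-Glo luminescence. Media-only wells were set as complete cell-killing and DMSO as no toxicity.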
TGFb inhibitor: qHTS for Inhibitors of TGF-b; HepG2 CAGA-GFP TGF-b/SMAD3 reporter, GFP fluorescence, 18 h; TGF-beta stimulated, 500 pg/mL final; Potency, µM (titrated, usually from 46.1 µM), inactives show at the top dose activity, negative = inhibition, usual class: inhibitors; AID 588855, 2011; 410,000 compounds, 1.2% hits; further: on the % scale 0 is the no-effect control and ±100 the full control effect; nearly all actives have a fitted effect of over 65% in size
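Cell-based qHTS in HEPG2 carrying a CAGA-GFP Smad reporter; compounds added before 500 pg/mL final TGF-beta, 18 h incubation at 37 degrees C, GFP fluorescence quantified per cell by imaging cytometry.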
ATXN2 expr inh: Primary qHTS for Inhibitors of ATXN expression. Potency, µM (series often up to 57 µM), for inactives: at the highest dose activity change, negative = inhibition, hits mostly inhibitors. AID 1745845, 2022. HEK-293 ATXN2-luciferase reporter, luminescence, 24 h. 360,000 compounds, 0.72% hits; further: on the % scale 0 is the no-effect control and ±100 the full control effect; nearly all actives have a fitted effect of over 55% in size
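ATXN2-luciferase reporter cells (luciferase flanked by upstream and downstream ATXN2 gene portions) were treated 24 h at 37 °C with compounds at up to 57 uM. SteadyGlo luminescence gave expression; GF-AFC fluorescence gave viability.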
DT40 TDP1 CPT: qHTS for Inhibitors of human tyrosyl-DNA phosphodiesterase 1 (TDP1): qHTS in cells in presence of CPT; Potency, µM (titrated, usually from 46.2 µM), for the others: top-dose activity change, negative = growth inhibition, usual class: inhibitors; chicken DT40 Tdp1-/-;hTDP1 cells + 20 nM CPT, ATP luminescence, 48 h; 420,000 compounds, 12% hits; AID 686979, 2013; further: on the % scale 0 is the no-effect control and ±100 the full control effect; nearly all actives have a fitted effect of over 55% in size
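Chicken DT40 Tdp1-/- cells stably complemented with human TDP1 were seeded at 400 cells/well in medium containing 20 nM camptothecin, exposed to pin-transferred compounds, and grown at 37 °C for at least 48 hr. Viability was read as ATP luminescence.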
TDP1 cell noCPT: qHTS for Inhibitors of human tyrosyl-DNA phosphodiesterase 1 (TDP1): qHTS in cells in absence of CPT | DT40 Tdp1-/- hTDP1 cells, no CPT, ATP luminescence, 48 h | Potency, µM (series often up to 46.2 µM), for inactives: at the highest dose activity change, negative = growth inhibition, most hits filed as inhibitors | 420,000 compounds, 15% hits; further: on the % scale 0 is the no-effect control and ±100 the full control effect; nearly all actives have a fitted effect of over 55% in size
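Seeded 400 DT40-hTDP1 cells/well (vehicle DMSO, no 20 nM CPT); pinned compounds; ≥48 hr at 37 °C; CellTiter-Glo luminescence as viability measure.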
S2 tox: Viability Counterscreen for Primary qHTS for Inhibitors of ATXN expression. S2 cells (HEK-293 line with an ATXN2-luciferase reporter) viability, CellTiter-Fluor protease fluorescence, 24 h. Potency, µM (highest dose often 56.7 µM), actives largely listed as cytotoxic. 400,000 compounds, 0.49% hits; further: nearly all actives have a fitted effect of over 40% in size
Starred values were filed as active, the others as inactive; i = inactive; ? = inconclusive; / = no result given. Sampled rows, rich in hits. Any-hit rate of the full collection: about 17%. The call rests on the fitted dose curve; in most records, active means well fitted curve in the direction sought with a large enough effect; inconclusive means small, poorly fitted or top-dose-only effect, or another doubt; inactive means no such curve, though single readings can be large; an effect the other way counts as inactive or inconclusive. Potency means the concentration at half of the fitted maximal effect.

SMILES | HepG2 viability | TGFb inhibitor | ATXN2 expr inh | DT40 TDP1 CPT | TDP1 cell noCPT | S2 tox
COc1ccccc1-c1cncnc1N1CCN(C)CC1 | / | / | / | -2.4% | -18.5% | /
COc1ccccc1C#CC1=CC(=O)C[C@H](c2ccc(F)cc2)C1 | -42.5% | ? | -20.2% | 14.6µM* | 16.4µM* | i
CCCCn1c(=N)n(CC(=O)C(C)(C)C)c2ccccc21 | -21.2% | -18.4% | -14.9% | 23.1µM* | ? | i
Cc1ccc2cc(CN(CC3CCCO3)C(=O)Nc3ccccc3F)c3nnnn3c2c1 (stereo not given) | -1.3% | -4.9% | 51.5% | -3.3% | ? | i
CCn1cc(CNC(=O)c2cc(COc3ccc(F)cc3F)on2)cn1 | -11.2% | -32.0% | / | ? | 23.1µM* | i
CC(C)C(=O)N1c2ncnn2C2(CCCCC2)[C@@H]2CCCC[C@@H]21 | -3.7% | -20.7% | -26.2% | 16.4µM* | 10.3µM* | i
CCc1ccc(CN(C(=O)c2oc3ccccc3c2C)C2CCS(=O)(=O)C2)cc1 (stereo not given) | -18.5% | ? | -7.2% | ? | 18.4µM* | ?
Oc1c(CN2CCCCC2)cc(COCc2ccccc2)c2cccnc12 | -93.1% | ? | 3.16µM* | 4.11µM* | 4.61µM* | ?
O=C(CCNS(=O)(=O)c1ccc(Br)cc1)NNC(=O)C1COc2ccccc2O1 (stereo not given) | -8.0% | -19.9% | -10.2% | -26.2% | -18.0% | i
COC(C(=O)N1CCC(CCC(=O)Nc2ccccc2)CC1)c1ccccc1 (stereo not given) | -11.0% | 0.0% | 25.6% | 20.6µM* | 9.2µM* | i
C[C@@H](c1ccccc1)N1C[C@@H](COCc2ccccc2)Oc2cc(N3CC[C@@H](O)C3)ccc2S1(=O)=O | / | / | -29.1% | ? | ? | ?
CC(C)c1cccc(C(C)C)c1NC(=O)CNCC(O)c1ccccc1 (stereo not given) | 0.3% | 3.3% | 5.7% | -6.5% | -3.2% | i
CCCN1/C(=C2/SC(=S)N(CC)C2=O)C=Cc2ccccc21 | -27.4% | -16.8% | -6.7% | ? | ? | ?
CCN(CC)S(=O)(=O)c1ccc(C)c(NC(=O)CSc2nc3ccccc3[nH]2)c1 | -23.9% | -25.0% | 1.8% | ? | 23.1µM* | i
CC(=O)N(c1nc(/C=C\C(=O)O)cs1)c1ccccc1F | 4.5% | -6.1% | -24.8% | 5.2% | 7.8% | i
COc1cccc2c1OC[C@@H](CO)[C@H]2N(C)C(=O)Nc1ccc(Cl)cc1Cl | -4.5% | ? | -16.4% | 13µM* | 10.3µM* | i
O=C(Nc1cccs1)Nc1c(F)cc(F)cc1Br | -6.4% | -1.4% | ? | 7.31µM* | 23.1µM* | ?
COc1ccc(OC[C@@H](O)CNC(=O)c2cccc3c2C(=O)c2ccc(-c4ccc(F)cc4OCc4ccccc4)cc2S3(=O)=O)cc1 | -18.2% | -17.2% | -3.5% | 7.31µM* | 10.3µM* | i
CCC(CC)C(=O)OCC(=O)Nc1cc(OC)c([N+](=O)[O-])cc1C | 5.8% | 4.5% | 1.2% | -19.1% | ? | i
COCC(=O)Nc1cccc(C(F)(F)F)c1 | 0.5% | 10.3% | -1.1% | -0.1% | -17.0% | i
CCOCCn1c(=O)c2c(nc3n2CCCN3Cc2ccccc2)n(C)c1=O | -8.6% | -6.3% | -28.5% | 28.1% | -19.6% | i
COc1ccc(-n2c(=O)c(-c3cn(C)c4ccccc34)nc3cnc(N4CCOCC4)nc32)cc1 | / | / | / | -4.0% | 12.3% | /
